According to PubChem BioAssay (EPA / NIEHS):
Records with an inconclusive call do not appear. Activity calls are given as the source filed them. How the source made its calls: active means hit-call score of the fitted dose curve at least 0.9, where 1 is the maximum; inconclusive means response in the unintended direction; inactive means score below 0.9.

test: STM_H9_OrnCyssISnorm_ratio: Stemina devTOX quickPredict H9 human embryonic stem cell (hESC)-based Assay for Ornithine (ORN):Cystine (CYSS) Ratio (AID 2283714)
Experimental: STM_H9_secretome utilizes undifferentiated H9 cells to measure relative changes in two metabolites, ornithine (ORN) and cystine (CYSS) in the secretome, targeting a critical drop in the ORN/CYSS ratio as a biomarker for developmental toxicity.STM_H9_OrnCyssISnorm_ratio is one of 10 components calculated in the STM_H9_secretome assay. It is the ratio value of OrnISnorm_perc to CyssISnorm_perc.Data from the assay component STM_H9_OrnCyssISnorm_ratio was analyzed at the assay endpoint STM_H9_OrnCyssISnorm_ratio in the positive analysis fitting direction relative to DMSO as the negative control and baseline of activity. Using a type of binding reporter, gain or loss-of-signal activity can be used to understand relative metabolite change.
H9 hESCs maintained in a pluripotent state were exposed to test compound for 72h with chemical replenishment with media replacement every 24h. Cell-conditioned media from the final 24-h treatment period was collected for analysis of the targeted biomarker, and cell viability of the corresponding cell layer was assessed. The chemical library was tested in blinded fashion. Each test plate included 1uM Methotrexate (MTX; Selleck Chemicals, Houston, Texas) as a positive reference, 5 nM MTX as a negative reference, 0.1% DMSO as the neutral (vehicle) control, and sample-level media blanks.H9 cell-conditioned media from the final 24-h treatment period was collected for analysis of the targeted biomarker and cell viability was measured from the corresponding cell layer. Cell viability was measured using the CellTiter-Fluor assay (Promega, Madison, Wisconsin) based on proteolytic cleavage of a substrate to fluorescent signal proportional to the number of living cells. The cell viability Relative Fluorescence Unit (RFU) was background corrected and normalized to mean RFU of the neutral control (0.1% DMSO). The collected H9-cell-conditioned media samples were processed for targeted biomarker analysis as described (Palmer et al., 2013). Briefly, spent media samples were deproteinized (40% acetonitrile) and processed for UPLC-HRMS. Data acquisition was performed using 4 separate UPLC-HRMS systems, consisting of an Agilent 1290 Infinity LC system (Agilent Technologies) interfaced with an Agilent high-resolution mass spectrometer (models G6520A, G6520B, G6530A, and G6224A). A Waters Acquity UPLC BEH Amide column (2.1mm x 50mm, 1.7lm particle size; Waters, Milford, Massachusetts) maintained at 40C was applied for separation of metabolites using a 6.5min solvent gradient with 0.1% formic acid in water and 0.1% formic acid in acetonitrile (1.0ml/min flow rate). Data were acquired using MassHunter Acquisition software (version B 04.00, Agilent Technologies). The extracted ion chromatogram (EIC) areas for ORN, CYSS, and their respective spike-in C13-standards were determined using the Agilent MassHunter Quantitative Analysis software, version B.05.00 or newer (Agilent Technologies), and data were normalized as described in Palmer et al. (2017).

Structure (SMILES) | outcome | AC50
CCCCCCCCOC(=O)c1ccccc1C(=O)OCCCCCCCC | inactive | –
Clc1ccc(C(Cl)(Cl)Cl)cc1 | – | 86.5 µM (active)
CCNc1nc(NC(C)C)nc(SC)n1 | – | 33.3 µM (active)
Clc1ccc(C(c2ccccc2Cl)C(Cl)(Cl)Cl)cc1 (stereo not drawn) | – | 69.9 µM (active)
CCC(C)c1cc([N+](=O)[O-])cc([N+](=O)[O-])c1O (stereo not drawn) | inactive | –
ClC1=C(Cl)[C@]2(Cl)[C@@H]3[C@H]4C[C@H]([C@@H]5O[C@H]45)[C@@H]3[C@@]1(Cl)C2(Cl)Cl | – | 72.4 µM (active)
C1CC2OC2CC1C1CO1 (stereo not drawn) | – | 66.1 µM (active)
CCCCCCCCCC[N+](C)(C)CCCCCCCCCC | – | 1.94 µM (active)
CCCCCCOC(=O)c1ccccc1C(=O)OCCCCCC | – | 3.69 µM (active)
CCSC(=O)N(CC)C1CCCCC1 | – | 35.2 µM (active)
Nn1cnnc1 | inactive | –
C=CC(=O)NCNC(=O)C=C | – | 73.2 µM (active)
Sc1ccccc1 | inactive | –
CO/C=C(/C(=O)OC)c1ccccc1COc1cccc(C(F)(F)F)n1 | inactive | –
O=NN(c1ccccc1)c1ccccc1 | inactive | –
CCC(=O)O[C@H]1CC[C@H]2[C@@H]3CCC4=CC(=O)CC[C@]4(C)[C@H]3CC[C@]12C | – | 28.6 µM (active)
CC1=C2C[C@H]3[C@@H](CC=C4C[C@@H](O)CC[C@@]43C)[C@@H]2CC[C@]12O[C@@H]1C[C@H](C)CN[C@H]1[C@H]2C | inactive | –
Cc1cc(O)ccc1Cl | inactive | –
